Hits are enriched below; roughly 0.54% of the tested compounds scored in any of these assays.
Vif-APOBEC3F blk: blocks the Vif interaction with APOBEC3F | hit rate 0.2% among 390,000 | HeLa A3F-eYFP + Vif (tagged APOBEC3F with the HIV-1 protein that degrades it), YFP fluorescence increase | Potency, µM (highest dose often 46.1 µM), inactives show top-dose activity, negative = active | AID 602313; note: potency is the fitted concentration of half-maximal effect; % of control where 0% means no effect; nearly all actives have a fitted effect of over 65% in size
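Fluorescence increase (Ex 488/Em 500-530) after overnight compound treatment at 37 deg C flags inhibition of Vif-driven A3F-eYFP loss in stable HeLa A3F-eYFP/Vif cells seeded overnight beforehand.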
BCR signal inh: blocks chronic active B-cell receptor signaling; ABC-DLBCL IkBa-CBG/CBR reporter, luminescence ratio, 4 h; Potency, µM (titrated, usually from 46.1 µM), for inactives: at the highest dose activity change, negative = inhibition, actives largely listed as inhibitors; AID 493014; hit rate 0.05% among 340,000; active = well fitted inhibition curve with a large enough effect in the signal ratio, with a control signal flat, not every such curve was filed as active; inconclusive = small, poorly fitted or top-dose-only effect, or effect the other way, or a change in a side signal; the % refers to the signal ratio;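 note: potency is the fitted concentration of half-maximal effect; plate controls were basal doxycycline-induced cells for no effect and cells given 10 µM MG132 for full effect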
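TMD8 ABC-DLBCL cells carrying doxycycline-inducible green luciferase fused to IkappaBalpha plus unfused red luciferase were exposed to compounds (up to 46 uM) for 4 hrs at 37C. Activity came from the overlap-corrected green/red luminescence ratio.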
Vif-APOBEC3G blk: inhibitors of Vif-APOBEC3G interaction; Q9HC16; HeLa A3G-eYFP + Vif (tagged APOBEC3G with the HIV-1 protein that degrades it), YFP fluorescence, overnight; Potency, µM (titrated, usually from 46.1 µM), inactives show at the highest dose activity, negative = active, usual class: inhibitors; hit rate 0.076% among 410,000; note: potency is the fitted concentration of half-maximal effect; % is set by controls: 0 for no effect and ±100 for the full control effect; nearly all actives have a fitted effect of over 60% in size
Target sequence (Q9HC16 whole entry, looked up): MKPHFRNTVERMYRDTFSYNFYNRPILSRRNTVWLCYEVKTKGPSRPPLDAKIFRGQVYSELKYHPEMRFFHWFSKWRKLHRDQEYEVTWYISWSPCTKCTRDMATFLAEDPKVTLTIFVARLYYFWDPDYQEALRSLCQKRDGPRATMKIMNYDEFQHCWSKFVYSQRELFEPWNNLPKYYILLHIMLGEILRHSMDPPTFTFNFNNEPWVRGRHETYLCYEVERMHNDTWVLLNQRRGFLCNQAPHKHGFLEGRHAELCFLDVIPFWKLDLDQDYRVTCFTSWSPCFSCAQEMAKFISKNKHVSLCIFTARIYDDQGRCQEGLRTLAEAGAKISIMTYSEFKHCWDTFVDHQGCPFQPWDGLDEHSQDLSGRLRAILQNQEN
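HeLa cells stably expressing Vif and C-terminally eYFP-tagged A3G, seeded overnight at 37 deg C, then exposed to compound by pintool overnight at 37 deg C. Rise in yellow fluorescence (Ex 488/Em 500-530, Acumen) marks blocked Vif-driven A3G degradation.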
TCR act: activates T cell receptor signaling; 330,000 tested, under 10 active; AID 504894; Potency, µM (titrated, usually from 9.22 µM), inactives show at the highest dose activation of IL-2 secretion, most hits filed as activators; primary human leukocytes, anti-CD3, IL-2 HTRF, 48 h; note: % of control where 0% means no effect
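Primary human leukocytes incubated 48 hr with anti-CD3 beads plus compound, without co-stimulation. Secreted IL-2 measured by HTRF (europium cryptate/d2 anti-IL-2 pair, 320 nm excitation, 665 nm emission).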
MBNL1-CUG inh: blocks human MBNL1 binding to CUG repeat RNA | TR-FRET MBNL1-His/biotin-(CUG)12 binding, 665/545 ratio | hit rate 0.036% among 280,000 | Potency, µM (doses to about 57.5 µM), without a hit: top-dose activity change, negative = inhibition, usual class: inhibitors | Q9NR56 | AID 2675; active = well fitted inhibition curve with a large enough effect in the signal ratio, with a control signal flat, not every such curve was filed as active; inconclusive = small, poorly fitted or top-dose-only effect, or effect the other way, or a change in a side signal; inactive = no such curve, though single readings can be large or run the other way; the % refers to the signal ratio; note: potency is the fitted concentration of half-maximal effect; % is set by controls: 0 for no effect and ±100 for the full control effect
Target sequence (Q9NR56 whole entry, looked up): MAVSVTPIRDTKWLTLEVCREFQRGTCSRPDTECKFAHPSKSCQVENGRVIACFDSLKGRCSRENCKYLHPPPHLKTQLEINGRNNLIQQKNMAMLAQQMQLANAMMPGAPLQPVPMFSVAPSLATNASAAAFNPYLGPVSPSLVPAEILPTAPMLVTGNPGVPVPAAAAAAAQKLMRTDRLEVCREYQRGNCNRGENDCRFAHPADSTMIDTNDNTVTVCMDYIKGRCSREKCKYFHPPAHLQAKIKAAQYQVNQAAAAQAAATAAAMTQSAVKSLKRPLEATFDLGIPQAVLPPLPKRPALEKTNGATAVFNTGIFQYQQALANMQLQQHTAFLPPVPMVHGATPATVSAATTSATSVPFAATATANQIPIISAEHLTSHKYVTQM
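Compounds (final 92 nM to 58 uM) are added to His-tagged MBNL1 and biotin-(CUG)12, then terbium anti-His antibody and streptavidin-XL665 (5 nM final). After 60 min at room temperature, the 665/545 nm ratio is read.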
uPA generation: inhibitors of cell surface uPA generation | cell surface uPA generation assay, qHTS | Potency, µM (titrated, usually from 38.3 µM), for the others: at the top dose activity change, negative = inhibition, actives largely listed as inhibitors | hit rate 0.31% among 330,000 | AID 540303; active = well fitted inhibition curve with a large enough effect; inconclusive = small, poorly fitted or top-dose-only effect; inactive = no such curve, though single readings can be large or run the other way; tested in mouse RAW 264.7 cells; note: potency is the fitted concentration of half-maximal effect; % is set by controls: 0 for no effect and ±100 for the full control effect; nearly all actives have a fitted effect of over 55% in size
An asterisk follows results filed as active; [ ] = remark or other dose. Unless noted, calls come from the whole dose curve; as a rule, active = well fitted curve in the direction sought with a large enough effect; inconclusive = small, poorly fitted or top-dose-only effect, or another doubt; inactive = no such curve, though single readings can be large; an effect the other way counts as inactive or inconclusive.

`NC(=S)N/N=C/c1ccccc1OC(=O)/C=C/c1ccccc1` gave Vif-APOBEC3F blk 11µM*, BCR signal inh inconclusive, Vif-APOBEC3G blk 0%, TCR act 3%, MBNL1-CUG inh 14% and uPA generation inconclusive.
CN(CC1CCCO1)S(=O)(=O)c1ccc(C(=O)Nc2nc(-c3ccccn3)cs2)cc1 (stereo not given) was read as Vif-APOBEC3F blk -5%, BCR signal inh 1%, Vif-APOBEC3G blk -17%, TCR act 15%[46.1 µM], MBNL1-CUG inh 6% and uPA generation 4µM*.
COc1ccc(C2CN=NC23CCc2ccccc2C3=O)cc1 (stereo not given) was read as Vif-APOBEC3F blk 0%, BCR signal inh -8%, Vif-APOBEC3G blk inconclusive, TCR act -2%, MBNL1-CUG inh -13% and uPA generation 4.5µM*.
For COc1cc(C(=O)N2CCN(c3ccc(C)cc3C)CC2)cc(OC)c1OC the results were Vif-APOBEC3F blk -12%, BCR signal inh -7%, Vif-APOBEC3G blk inconclusive, TCR act -1%[46.1 µM], MBNL1-CUG inh 4% and uPA generation 3.2µM*.
`O=C(NCc1cc(C(F)(F)F)ccc1Cl)c1cccc2c1C(=O)c1ccc(N3CCCCC3)cc1S2(=O)=O` gave Vif-APOBEC3F blk -5%, BCR signal inh 2%, Vif-APOBEC3G blk -10%, TCR act -7% and uPA generation 13%.
`O=C(c1ccc(Cl)cc1)C(CN1CCCC1)c1ccccc1` (stereo not given) gave Vif-APOBEC3F blk -19%, BCR signal inh inconclusive, Vif-APOBEC3G blk inconclusive, MBNL1-CUG inh -6% and uPA generation 5µM*.
Cc1ccc(C(=O)Nc2nc(-c3ccccn3)cs2)cc1S(=O)(=O)N1CCOCC1 was read as Vif-APOBEC3F blk 2%, BCR signal inh inconclusive, Vif-APOBEC3G blk -2%, TCR act 1% and uPA generation inconclusive.
Screening Cc1ccc(C(=O)c2cc([N+](=O)[O-])ccc2N2CCCCC2)cc1 returned Vif-APOBEC3F blk inconclusive, BCR signal inh 23µM*, Vif-APOBEC3G blk -37%, TCR act 2%[46.1 µM] and uPA generation -13%.
`CCCCOc1ccc(C(=O)Nc2ccc(OCC(=O)N3CCOCC3)cc2)cc1` gave Vif-APOBEC3F blk 4%, BCR signal inh 1%, Vif-APOBEC3G blk -1%, TCR act 1%, MBNL1-CUG inh -2% and uPA generation 7.1µM*.
For CN(C)/[N+]([O-])=N/Oc1ccc([N+](=O)[O-])cc1C(F)(F)F the results were Vif-APOBEC3G blk -7%.
Screening CN(C)c1ccc(C(=O)/C=C/c2ccc(Br)cc2)cc1 returned Vif-APOBEC3F blk -3%, BCR signal inh -1%, Vif-APOBEC3G blk -2%, TCR act 5%[46.1 µM] and uPA generation 8%.
CC(=O)Oc1ccc(/C=C2/Oc3ccccc3C2=O)cc1 was read as Vif-APOBEC3F blk inconclusive, BCR signal inh 1%, Vif-APOBEC3G blk -23%, TCR act -6% and uPA generation -8%.
N#Cc1cccc(NC(=O)CSc2ccc3c4c(cccc24)C(=O)c2ccccc2-3)c1 was read as Vif-APOBEC3F blk 11µM*, BCR signal inh inconclusive, Vif-APOBEC3G blk 2.8µM*, TCR act -3%, MBNL1-CUG inh inconclusive and uPA generation 0%.
`COc1ccc(CNC(=O)Cc2ccc(NC(=O)C3=C(C)OCCS3)cc2)cc1` gave Vif-APOBEC3F blk -5%, BCR signal inh 20µM*, Vif-APOBEC3G blk inconclusive, TCR act 0%, MBNL1-CUG inh 0% and uPA generation inconclusive.
For COc1ccc2oc(C(=O)Nc3nc4ccccc4[nH]3)c(C)c2c1 the results were Vif-APOBEC3F blk 9%, BCR signal inh inconclusive, Vif-APOBEC3G blk 1%, TCR act -8%, MBNL1-CUG inh 18% and uPA generation 3.5µM*.
For O=c1[nH]c2cc3c(cc2cc1CN(Cc1ccco1)C(=S)NCC1CCCO1)OCCO3 (stereo not given) the results were Vif-APOBEC3F blk -8%, BCR signal inh 4%, Vif-APOBEC3G blk inconclusive, TCR act -3%, MBNL1-CUG inh 4% and uPA generation 13µM*.
`CCOc1ccccc1NC(=O)CCC(=O)Nc1ccccc1OCC` gave BCR signal inh inconclusive, Vif-APOBEC3G blk 0%, TCR act -3%, MBNL1-CUG inh 0% and uPA generation -1%.
Cc1nonc1C(=O)N/N=C/c1ccc([N+](=O)[O-])o1 was read as Vif-APOBEC3F blk -1%, BCR signal inh inconclusive, Vif-APOBEC3G blk inconclusive, TCR act -10%, MBNL1-CUG inh inconclusive and uPA generation inconclusive.
Screening Cc1cc(C(Br)(Br)Br)nc2ccccc12 returned Vif-APOBEC3G blk -17%.
For CS(=O)(=O)N1CCN(Cc2cc3nc(-c4cccc5[nH]ncc45)nc(N4CCOCC4)c3s2)CC1 the results were Vif-APOBEC3G blk -21%[92.2 µM].
For CC(C)(C)n1ncc2c(=O)n(Cc3ccccc3Cl)cnc21 the results were Vif-APOBEC3G blk 0%.
`CCc1ccc(-c2nc3c(=O)n(C)c(=O)nc-3n(CC)n2)cc1` gave Vif-APOBEC3G blk -13%.
Screening O=Cc1ccc(CS)cc1 returned Vif-APOBEC3G blk -1%.
O=[N+]([O-])c1ccc(Nc2nc(NCCN3CCOCC3)nc(Nc3ccc(Cl)cc3)n2)cc1 was read as Vif-APOBEC3G blk 1%.
For CCOC(=O)c1c(C)n(-c2ccccc2)c2ccc(O)cc12 the results were Vif-APOBEC3F blk 0%, BCR signal inh inconclusive, Vif-APOBEC3G blk -4%, TCR act -4%, MBNL1-CUG inh 7% and uPA generation 2%.
For CCOC(=O)c1cc2n(c1/N=C/N(C)C)-c1ccccc1C2=O the results were Vif-APOBEC3F blk 22µM*, BCR signal inh inconclusive, Vif-APOBEC3G blk inconclusive, TCR act -1%, MBNL1-CUG inh inconclusive and uPA generation -19%.
N#Cc1ccc(C23OCCN2CCn2c3c3ccccc3[n+]2[O-])cc1 (stereo not given) was read as Vif-APOBEC3F blk inconclusive, BCR signal inh 5%, Vif-APOBEC3G blk -21%, TCR act -15% and uPA generation 2.2µM*.
C=C1C=C(C)n2ncc(C(=O)Nc3cccc4cnccc34)c2N1 was read as Vif-APOBEC3G blk 1%.
N#C/C(=C\c1cccs1)C(=O)c1ccccc1Cl was read as Vif-APOBEC3F blk -18%, BCR signal inh inconclusive, Vif-APOBEC3G blk -29%, TCR act -1%, MBNL1-CUG inh 2% and uPA generation inconclusive.
Screening OC(CN1CCCCC1)c1ccccc1 (stereo not given) returned Vif-APOBEC3G blk -4%.
COc1ccc(NC(=O)COc2ccccc2C(=O)Nc2ccccc2)cc1 was read as Vif-APOBEC3G blk 3%.

Source: PubChem BioAssay
